# Source: PubChem (The Scripps Research Institute Molecular Screening Center)
# Hits are enriched below; roughly 2.3% of the tested compounds scored in any of these assays.
# CHO-K1 Ca antag = counter-screen for M1 antagonists: effect in parental CHO-K1 cells; inhibition, % at 3 µM; ATP-induced calcium, Fluo-8 fluorescence; AID 602250; actives 0.6% (n = 360,000);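 active means inhibition above a per-plate cutoff, the plate's mean sample inhibition plus 3 SD, cut at about 24% in these data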;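 further: 0% = DMSO plus EC80 ATP and 100% = DMSO alone without ATP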
# CHRM1 agonist = agonists of human M1 muscarinic receptor; P11229; CHO-K1 hM1, Fluo-8 calcium fluorescence, agonist mode; 0% DMSO, 100% acetylcholine EC100; activation, % at 3 µM; actives 0.33% (n = 360,000); AID 588814;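 active means activation above the run's mean compound activation plus 3 SD, cut at about 16% in these data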;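 further: peak over basal fluorescence ratio within a 140 s kinetic read after compound addition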
# Target sequence (P11229 whole entry, looked up): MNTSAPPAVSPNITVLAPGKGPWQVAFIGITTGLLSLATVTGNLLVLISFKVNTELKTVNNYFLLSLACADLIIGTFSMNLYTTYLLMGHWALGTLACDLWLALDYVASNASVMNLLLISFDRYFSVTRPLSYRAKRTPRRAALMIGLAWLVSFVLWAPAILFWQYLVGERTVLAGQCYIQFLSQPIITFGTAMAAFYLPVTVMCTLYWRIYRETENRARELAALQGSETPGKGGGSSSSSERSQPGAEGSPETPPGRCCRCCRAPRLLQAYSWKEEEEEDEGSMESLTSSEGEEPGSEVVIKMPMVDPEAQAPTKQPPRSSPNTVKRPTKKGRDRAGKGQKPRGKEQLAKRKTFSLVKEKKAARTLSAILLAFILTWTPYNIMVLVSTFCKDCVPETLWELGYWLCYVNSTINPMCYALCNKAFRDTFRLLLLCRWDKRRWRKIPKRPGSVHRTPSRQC
# M1 antag = antagonists of human M1 muscarinic receptor | P11229 | CHO-K1 hM1, Fluo-8 calcium fluorescence, ACh EC80 antagonist | inhibition, % at 3 µM | actives 1.3% (n = 360,000) | AID 588852;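 active means percent inhibition above its own plate's cutoff, namely the mean of that plate's compound wells plus 3 SD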;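 further: peak over basal fluorescence ratio during 140 s after agonist addition; 0% = ACh EC80 plus DMSO and 100% = DMSO alone without agonist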
# M1 PAM parental = M1 PAM counterscreen hit in parental CHO-K1 cells; ATP EC20, Fluo-8 calcium fluorescence; 0% at ATP EC20, 100% at ATP max; actives 0.02% (n = 360,000); activation, % at 3 µM;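 active means activation above the run cutoff, the mean activation of all test compounds plus 3 SD, cut at about 40% in these data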;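 further: peak over basal fluorescence ratio in a 140 s read after ATP addition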
# CHRM1 PAM = potentiates human M1 receptor response to acetylcholine. P11229. CHO-K1 hM1, Fluo-8 calcium fluorescence, ACh EC20; 0% = ACh EC20, 100% = maximal ACh. activation, % at 3 µM. actives 0.088% (n = 360,000); in the data active means activation above about 19%, passing the limit was not always enough
# M1 ag parental = nonselective activator or artifact in parental CHO-K1 cells. Fluo-8 calcium fluorescence; scaled to maximal ATP response, vehicle zero. activation, % at 3 µM. actives 0.48% (n = 360,000); in the data active means activation above about 15%;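 further: untransfected CHO-K1 host cells lacking M1 receptor as counterscreen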
# * marks the source's active call; other numbers are inactive results; . = no result given.
SMILES,CHO-K1 Ca antag,CHRM1 agonist,M1 antag,M1 PAM parental,CHRM1 PAM,M1 ag parental
O=C(NCC1=C(c2ccc3ccccc3c2)C[C@@H]2CC[C@H]1N2Cc1ccco1)c1ccncc1,9,-11,25,-13,-24,0
O=C(NCC1=C(c2ccc3ccccc3c2)C[C@@H]2CC[C@H]1N2Cc1ccco1)c1ccc([N+](=O)[O-])cc1,-6,-8,43*,17,-29,2
Cc1c(C(=O)N2CCC3(CC2)OCCO3)sc2ncnc(N3CCc4ccccc4C3)c12,0,-6,-6,11,5,4
CCN(CC)c1ccc(/C=C2\C(=O)NC(=S)N(c3ccc(OC)cc3OC)C2=O)o1,-2,13,4,17,1,23*
C=CCn1c(O)c(C(CC)=NCCc2c[nH]c3ccccc23)c(=O)[nH]c1=O,5,2,16,-13,-11,7
CN1CCN(CCC(C#N)(c2ccccc2)c2ccccc2)CC1,3,-6,99*,10,-22,1
Cc1ccc(-c2cc(-c3ccc(C)cc3)[n+](-c3ccccc3)c(-c3ccc(C)cc3)c2)cc1,16,6,51*,-3,-21,17*
CC1=C2[C@@H]3OC(=O)[C@H](C)C3CC[C@@]2(C)C=CC1=O (stereo not given in full),-9,-3,-11,14,6,1
CS(=O)(=O)c1ccc(C2=C(CNC(=O)c3cccs3)[C@H]3CC[C@@H](C2)N3CCOc2ccccc2)cc1,-10,-11,35*,15,-25,1
Cc1nc2ccccc2c(=O)n1-c1cc([N+](=O)[O-])cc([N+](=O)[O-])c1,-8,0,-11,-2,3,2
O=c1[nH]c(=O)n(CCC2=CCCCC2)c(O)c1/C=N/N1CCOCC1,25*,-2,-4,-24,0,0
O=[N+]([O-])c1ccc(-[n+]2c(-c3ccccc3)cc(-c3ccccc3)cc2-c2ccccc2)cc1,-5,-11,36*,12,-20,0
CN1CCCN(C(=O)COc2cccc(C(F)(F)F)c2)CC1,-8,-5,-1,14,3,1
CC1CC2(C)C(CCC3C2CCC2(C)C(OP(=O)(N4CC4)N4CC4)CCC32)CC1=O (stereo not given),-1,-7,102*,8,4,1
COC(=O)C1=C(c2ccccc2)C[C@@H]2CC[C@H]1N2C(=O)NCc1ccc(F)cc1,-7,-13,67*,5,-37,-1
CC[C@H]1CN2CC[C@@]3(C(=O)Nc4ccccc43)[C@@H]2C[C@@H]1/C(=C\OC)C(=O)OC,4,2,-14,8,15,0
CC1(CCO)C(=O)NC(=S)NC1=O,-10,-2,-13,15,5,1
c1ccc(-c2cc(-c3ccccc3)[n+](-c3ccccc3)c(-c3ccccc3)c2)cc1,20,2,43*,-11,-17,11
C/C(Cl)=C/CC1(CN2CCCC2=O)C(=O)NC(=O)NC1=O,-8,-3,-6,16,8,0
Cc1c(N=Nc2c(O)n(Cc3ccccc3)c(=O)[nH]c2=O)c(=O)n(-c2ccccc2)n1C,-11,-9,-11,17,8,0
CN1CCc2c(c(N3CCCCC3)nc3n[nH]c(N)c23)C1,-17,-7,-2,18,4,0
CN(CCOc1ccc(C=C2C(=O)NC(=O)NC2=O)cc1)c1ccccn1,-10,-7,16,6,-7,1
COC(=O)C1=C(c2ccc(OCc3ccccc3)c(F)c2)C[C@@H]2CC[C@H]1N2C,-11,-8,29*,11,-24,2
CN1c2ccc([N+](=O)[O-])cc2CC2(C(=O)NC(=O)NC2=O)C1c1ccccc1 (stereo not given),1,-4,-14,3,7,0
CC1(C)CN=C(Nc2ccc(F)c(F)c2)S1,-12,20*,-13,21,6,23*
SMILES,CHO-K1 Ca antag,CHRM1 agonist,M1 antag,M1 PAM parental,CHRM1 PAM,M1 ag parental
CN(C(=O)Cc1ccc2c(c1)OCO2)C1CCCN(Cc2ccccc2F)C1 (stereo not given),0,-7,46*,13,-27,1
C[N+]1([O-])[C@@H]2CC(OC(=O)[C@H](CO)c3ccccc3)C[C@H]1[C@@H]1O[C@@H]12 (stereo not given in full),9,-9,100*,-6,-26,0
O=[N+]([O-])c1cccc(CN2CCN(Cc3ccc(Br)cc3)CC2)c1,8,-12,27*,-4,-29,6
CP(=O)(O)CCCN,-11,0,-8,15,8,0
CN(C)C1CCc2[nH]c3c(F)cc(F)cc3c2C1 (stereo not given),2,-9,35*,14,-18,1
O=[N+]([O-])c1cc(Cl)c(O)c(-[n+]2c(-c3ccccc3)cc(-c3ccccc3)cc2-c2ccccc2)c1,-4,1,-12,8,7,0
CC(C)N1C(=O)NC(=O)C2(Cc3cc([N+](=O)[O-])ccc3N(C)C2c2ccccc2)C1=O (stereo not given),-4,-3,0,20,3,25*
CCN(CC)CCCOC(=O)C(OC(C)C)(c1ccccc1)c1ccccc1,-5,-10,102*,18,-32,4
CC(Cc1ccccc1Sc1ccccc1O)N(C)C (stereo not given),5,-4,98*,7,-23,2
CC1CCCN(C(=O)CCl)C1 (stereo not given),-11,-4,-5,33,9,1
Fc1cccc(CNCCc2c[nH]c3ccccc23)c1,3,-4,-2,-2,3,0
COC1=CC(=O)OC(/C=C/c2ccccc2)C1 (stereo not given),46*,-1,-21,-9,-3,0
O=[N+]([O-])c1cccnc1N1CCCNCC1,-14,-1,48*,5,-28,2
CN1CCCC1c1ccc(=O)[nH]c1 (stereo not given),5,-2,-2,8,-1,1
COC(=O)C1=C(c2c(C)noc2C)C[C@@H]2CC[C@H]1N2C(=O)NCCOc1ccc(OC)cc1,-7,-4,1,-3,2,-1
COc1ccc(Cl)cc1C(=O)C1CCCN(CCO)C1 (stereo not given),-6,-15,8,18,11,0
CC1(C)CN=C(Nc2ccc(F)c(Cl)c2)S1,-14,12,-10,11,1,30*
CNC(=O)Oc1c(C)[nH]ccc1=O,7,-2,-10,-11,2,0
O=c1cc(C(F)(F)F)c2cc3c4c(c2o1)CCCN4CCC3,59*,120*,67*,-9,-24,89*
